PrP 5UTR inh: inhibition of PrP 5' UTR reporter expression; 340,000 tested, 0.35% active; inhibition, % (no concentration beside the values); AID 488862, 2010; cell-based PrP 5' UTR mRNA reporter, plate reader; in the data active = inhibition above about 52%; also: 0 = median of the neutral control wells
BJeLR viability: MLPCN primary cell-based screen for lethality selective to Ras in HRASV12 cells | AID 1554, 2009 | inhibition, % (concentration not given with the values) | 300,000 tested, 0.17% active | BJeLR (HRASV12) viability, CellTiter-Glo ATP luminescence, 48 h; in the data active = inhibition above about 50%
PfHsp40 yeast: rescue of yeast from PfHsp40 toxicity, primary screen, S. cerevisiae, ATP luminescence. growth rescue, % at 12.5 µM. S. cerevisiae expressing PfHsp40, growth rescue. AID 504582, 2011. 340,000 tested, 0.68% active; in the data active = growth rescue above about 28%, passing the limit was not always enough;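 also: yeast W303a lacking pdr1 and pdr3 grown in galactose medium; growth measured after three days at 30 °C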
Sa ugtP lethal: growth inhibition of ugtP-null S. aureus, primary screen, RN4220 ugtP deletion, OD600; 16 h; growth inhibition, % (concentration not given with the values); 330,000 tested, 0.54% active; in the data active = growth inhibition above about 68%;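 also: plate controls were untreated wells for no effect and antibiotic for full effect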
Y pestis TopoI: Yersinia pestis topoisomerase I inhibitors, primary screen, biochemical, cleavage product accumulation, plate reader, single point; AID 504884, 2011; activity, % at 10 µM; DNA topoisomerase I (Yersinia pestis CO92); 360,000 tested, 0.064% active; Y. pestis Topo-I cleavage product accumulation; in the data active = activity above about 50%, passing the limit was not always enough
RN4220 kill: growth inhibition of S. aureus RN4220, primary screen, OD600; 16 h; inhibition, % (test concentration not listed); 330,000 tested, 0.33% active; in the data active = inhibition above about 85%;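 also: plate controls were untreated cells for no effect and reference antibiotic for full effect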
The depositor's hits bear a star. Sampled rows, rich in hits. Any-hit rate of the full collection: about 1.4%.

`CC(=O)n1cc(C2C=C(C(=O)O)OC(OCCCCO)C2)c2ccccc21` (stereo not drawn) gave Sa ugtP lethal -1.3 and RN4220 kill 2.8.
For COc1ccc(C(=O)c2c(C(F)(F)F)oc3c2C(=O)c2ccccc2C3=O)cc1OC the results were PrP 5UTR inh -0.9, BJeLR viability 1.9, PfHsp40 yeast 60.4*, Sa ugtP lethal 79.7, Y pestis TopoI 1.5 and RN4220 kill 48.7.
Screening Cc1sc2ncnc(N/N=C/c3ccccc3O)c2c1C returned PrP 5UTR inh 40.9, BJeLR viability 81.3*, PfHsp40 yeast -0.6 and Y pestis TopoI -3.7.
For COC(=O)C1=C(c2cccc(C#N)c2)CC2CCC1N2C(=O)NCC1CC1 (stereo not drawn) the results were Sa ugtP lethal -1.4 and RN4220 kill 5.7.
For CCOC(=O)c1sc(N(C)C)nc1-c1ccccc1 the results were PrP 5UTR inh 1.8, BJeLR viability 8.2, PfHsp40 yeast 0.1, Sa ugtP lethal 1.3, Y pestis TopoI -7.9 and RN4220 kill 3.8.
For CC(=O)O[C@]1(C(C)=O)CCC2C3C=C(Cl)C4=CC(=O)C5CC5[C@]4(C)C3CC[C@@]21C (stereo partly drawn) the results were Sa ugtP lethal -1.7 and RN4220 kill 6.0.
`S=c1nc(-c2sccc2OCc2ccc(Cl)cc2Cl)[nH][nH]1` gave PrP 5UTR inh -26.0, BJeLR viability 1.0, PfHsp40 yeast 44.7*, Sa ugtP lethal -10.8, Y pestis TopoI 0.5 and RN4220 kill 9.1.
For O=[N+]([O-])c1ccccc1-c1cc(-c2ccccc2O)n[nH]1 the results were PrP 5UTR inh -59.2, BJeLR viability 1.3, PfHsp40 yeast 48.6*, Sa ugtP lethal -12.7, Y pestis TopoI -9.7 and RN4220 kill 1.0.
C/C(=N\NC(=S)NCCc1ccccc1)c1cccs1 was read as PrP 5UTR inh -6.1, BJeLR viability 3.9, PfHsp40 yeast 95.9* and Y pestis TopoI 29.8.
COc1cc(CCCN2CCNCC2c2ccccc2)cc(OC)c1OC (stereo not drawn) was read as Sa ugtP lethal -5.7 and RN4220 kill -3.2.
`Oc1cccc2ccc(Nc3ccccn3)nc12` gave PrP 5UTR inh 16.8, BJeLR viability -0.5, PfHsp40 yeast 240.1*, Sa ugtP lethal 28.6, Y pestis TopoI -10.9 and RN4220 kill 19.7.
CCOC(=O)C1C2COc3ccc(Br)cc3C2N2C(=O)CN(CC3CCCO3)C(=O)[C@@]12C (stereo partly drawn) was read as Sa ugtP lethal 3.9 and RN4220 kill 5.9.
`CN1CC2C3C(=O)N(Cc4ccccc4)C(=O)C3[C@](C)(C1=O)N2C(=O)c1ccc(Cl)cc1` (stereo partly drawn) gave Sa ugtP lethal -1.7 and RN4220 kill 3.0.
For CCOc1ccc(OCc2cccc(C(=O)N3CCCC3)c2)cc1 the results were PrP 5UTR inh 7.1, BJeLR viability -3.1, PfHsp40 yeast -0.5, Sa ugtP lethal 2.0, Y pestis TopoI 10.7 and RN4220 kill -0.3.
`Cc1ccc(/C=C(\C#N)C(=O)NCC2CCCO2)o1` (stereo not drawn) gave PrP 5UTR inh -5.5, BJeLR viability -3.3, PfHsp40 yeast inconclusive, Sa ugtP lethal -0.4, Y pestis TopoI -1.4 and RN4220 kill 2.9.
`COc1ccc(OC)c(CNc2ccc3c(c2)CCC3)c1` gave PrP 5UTR inh -18.0, BJeLR viability -0.4, PfHsp40 yeast -0.7 and Y pestis TopoI 2.6.
COc1ccccc1-c1sc2ccccc2c1-c1ccc2c(c1)OCCO2 was read as PrP 5UTR inh -29.4, PfHsp40 yeast 0.6, Sa ugtP lethal 99.0*, Y pestis TopoI -12.8 and RN4220 kill -9.7.
O=C(CCSc1ccc(Cl)cc1)c1ccco1 was read as PrP 5UTR inh -11.9, BJeLR viability -3.5, PfHsp40 yeast 0.2, Sa ugtP lethal 83.8*, Y pestis TopoI 18.6 and RN4220 kill 1.6.

Source: PubChem
